# Experimental data published in PubChem BioAssay (NCATS).
# Values joined by “and” are separate entries in the source; they are usually repeats but may differ in a detail not shown here. Identical values can stand only once. Inconclusive results are not listed. Entries that show only a call come without a potency. Active and inactive are the calls of the source. Calls follow the shape of the dose curve; as a rule, active = well fitted curve in the direction sought with a large enough effect; inconclusive = small, poorly fitted or top-dose-only effect, or another doubt; inactive = no such curve, though single readings can be large; an effect the other way counts as inactive or inconclusive.
# Tests used:
# [1] = system: Zika virus NS2B-NS3 protease (unlinked); experiment: Optimization of GU AMC qHTS for Zika virus inhibitors: Unlinked NS2B-NS3 protease assay (AID 1347151); also: nearly all actives have a fitted effect of over 80% in size; also: potency is read from the fitted curve at half-maximal effect
# Outline: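 Noncovalent complex of NS2B hydrophilic domain and NS3 protease domain, 25 nM final, in 10 mM Tris-HCl pH 8.0, 0.01% Tween 20. AMC fluorescence change over 15 min at room temperature was fitted to a 4-parameter Hill equation.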
# [2] = target: Furin (Homo sapiens) (UniProt P09958); experiment: Furin counterscreen qHTS for Zika virus inhibitors (AID 1347149); also: nearly all actives have a fitted effect of over 70% in size; also: potency is read from the fitted curve at half-maximal effect
# Sequence of Furin (Homo sapiens) (P09958 whole entry, looked up): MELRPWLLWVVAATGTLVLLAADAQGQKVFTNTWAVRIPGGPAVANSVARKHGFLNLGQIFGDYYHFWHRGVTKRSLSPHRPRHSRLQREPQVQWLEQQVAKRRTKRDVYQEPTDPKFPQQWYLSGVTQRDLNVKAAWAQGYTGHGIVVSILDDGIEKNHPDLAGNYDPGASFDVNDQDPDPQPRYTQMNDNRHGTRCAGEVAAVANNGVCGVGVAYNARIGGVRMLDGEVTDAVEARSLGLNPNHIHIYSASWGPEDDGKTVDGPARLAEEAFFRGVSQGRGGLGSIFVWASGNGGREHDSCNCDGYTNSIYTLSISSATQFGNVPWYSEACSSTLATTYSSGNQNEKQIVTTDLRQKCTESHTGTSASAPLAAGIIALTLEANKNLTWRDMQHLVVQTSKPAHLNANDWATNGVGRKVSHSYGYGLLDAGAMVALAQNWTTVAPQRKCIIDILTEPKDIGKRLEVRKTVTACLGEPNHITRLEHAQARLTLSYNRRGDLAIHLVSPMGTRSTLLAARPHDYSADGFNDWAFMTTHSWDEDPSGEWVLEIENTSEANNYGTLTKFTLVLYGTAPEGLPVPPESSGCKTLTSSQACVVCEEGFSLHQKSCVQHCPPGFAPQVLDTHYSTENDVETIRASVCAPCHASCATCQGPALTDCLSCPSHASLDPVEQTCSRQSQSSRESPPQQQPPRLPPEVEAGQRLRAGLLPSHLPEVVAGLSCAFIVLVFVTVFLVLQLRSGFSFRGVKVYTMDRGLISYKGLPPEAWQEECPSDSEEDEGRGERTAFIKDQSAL
# Outline: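 Fluorogenic cleavage of BOC-RVRR-AMC (2 microM final, Km ~15 µM) was monitored (ex 340, em 450 nm) at 37C after 15 min RT preincubation of 5 nM furin with compounds in HEPES pH 7.0 buffer with CaCl2 and Triton X-100. Percent inhibition was fitted to a 4-parameter Hill curve.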
# [3] = system: Zika virus NS2B-NS3 protease (linked construct); experiment: Confirmatory screen NINDS AMC qHTS for Zika virus inhibitors (AID 1347152); also: nearly all actives have a fitted effect of over 70% in size; also: potency is read from the fitted curve at half-maximal effect
# Outline: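 Purified NS2B-NS3 protease with NS2B hydrophilic domain linked to NS3 protease domain by flexible linker, 1 nM final in 10 mM Tris-HCl pH 8.0, 0.01% Tween 20. Compounds preincubated 15 min, room temperature; Bz-Nle-KRR-AMC 10 microM (Km 18.3 µM); 15-min fluorescence change, 4-parameter Hill fit.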
# [4] = system: Zika virus NS2B-NS3 protease; experiment: Primary screen GU AMC qHTS for Zika virus inhibitors (AID 1347154); also: nearly all actives have a fitted effect of over 70% in size; also: potency is read from the fitted curve at half-maximal effect
# Outline: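 Unlinked Zika NS2B hydrophilic domain–NS3 protease complex at 25 nM in 10 mM Tris-HCl pH 8.0, 0.01% Tween 20, with an AMC peptide substrate. Fluorescence change (340/450 nm) over 15 min at room temperature, normalized to controls, fitted to 4-parameter Hill.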
# [5] = system: Zika virus NS2B-NS3 protease (unlinked complex); experiment: Confirmatory screen GU AMC qHTS for Zika virus inhibitors (AID 1347153); also: nearly all actives have a fitted effect of over 70% in size; also: potency is read from the fitted curve at half-maximal effect
# Outline: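 Unlinked enzyme 25 nM, Tris pH 8.0/0.01% Tween 20; cpd 15 min RT, dark; + AMC substrate 10 µM (Km 18.3 µM); 340/450 nm read at t0 and 15 min; % inhibition → 4-param fit.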
# [6] = target: N-terminal Xaa-Pro-Lys N-methyltransferase 1 (Homo sapiens) (UniProt Q9BV86); experiment: qHTS Assay for Inhibitors of N-terminal methyltransferase 1 (NTMT1): LOPAC validation of the NTMT1 SAHH-coupled ThioGlo3 Assay (AID 1347143)
# Sequence of N-terminal Xaa-Pro-Lys N-methyltransferase 1 (Homo sapiens) (Q9BV86 whole entry, looked up): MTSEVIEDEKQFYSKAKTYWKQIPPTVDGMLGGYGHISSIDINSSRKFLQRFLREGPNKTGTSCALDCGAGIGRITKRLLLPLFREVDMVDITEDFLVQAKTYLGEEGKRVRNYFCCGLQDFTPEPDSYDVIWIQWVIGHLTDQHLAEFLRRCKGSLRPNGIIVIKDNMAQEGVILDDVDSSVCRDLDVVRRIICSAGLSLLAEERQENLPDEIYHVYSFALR
# Outline: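 Recombinant human NTMT1 (125nM) was pre-incubated 1 min at room temperature with compounds over a concentration range, then a mix of 100uM SAM, 10uM SAHH and 15uM ThioGlo3 (concentrations in added reagent) was added. ThioGlo3 fluorescence (ex 340/em 450nm) after 30 min was normalized to the initial reading.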
# [7] = Confirmatory screen GU Rhodamine qHTS for Zika virus inhibitors qHTS (AID 1347157)
# Outline: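 Buffer 10 mM Tris-HCl pH 8.0, 0.01% Tween 20. Unlinked protease 25 nM; compound preincubation 15 min, RT, protected from light. Substrate Rhod110, 1.5 microM; ~15% conversion in 15 min.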
# [8] = qHTS of pediatric cancer cell lines to identify multiple opportunities for drug repurposing: Confirmatory screen for BT-37 cells (AID 1347117);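 also: potency is read from the fitted curve at half-maximal effect; viability measured after 48 h of compound exposure; nearly all actives have a fitted effect of over 55% in size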
# Outline: (§1)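 Viability after 48 h compound treatment at 37C, 500-1,000 cells/well, read as ATP luminescence with CellTiter-Glo. Primary screens used 11-point (MIPE, 0.78 nM-46 µM) or 8-point (NPC, 0.59 nM-46 µM) final concentrations; follow-up screens used 11-point dilutions.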
# [9] = qHTS of pediatric cancer cell lines to identify multiple opportunities for drug repurposing: Confirmatory screen for TC32 cells (AID 1347118);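 also: potency is read from the fitted curve at half-maximal effect; cells exposed to compound for 48 h before the read; nearly all actives have a fitted effect of over 65% in size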
# Outline: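 Measured quantity: luminescence from CellTiter-Glo, reflecting metabolically active TC32 cells following 48 h of compound. Curves came straight from multi-point titrations, with 8 or 11 points in primary and 11 in confirmatory screening.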
# [10] = qHTS of pediatric cancer cell lines to identify multiple opportunities for drug repurposing: Confirmatory screen for U-2 OS cells (AID 1347122); also: potency is read from the fitted curve at half-maximal effect; nearly all actives have a fitted effect of over 65% in size
# Outline: as §1
# [11] = qHTS of pediatric cancer cell lines to identify multiple opportunities for drug repurposing: Confirmatory screen for Rh41 cells (AID 1347123);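 also: potency is read from the fitted curve at half-maximal effect; 48 h compound exposure; nearly all actives have a fitted effect of over 60% in size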
# Outline: as §1
# [12] = qHTS of pediatric cancer cell lines to identify multiple opportunities for drug repurposing: Confirmatory screen for RD cells (AID 1347124);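 also: cells exposed to compound for 48 h before viability readout; nearly all actives have a fitted effect of over 65% in size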; also: potency is read from the fitted curve at half-maximal effect
# Outline: as §1
# [13] = qHTS of pediatric cancer cell lines to identify multiple opportunities for drug repurposing: Confirmatory screen for Rh18 cells (AID 1347125); also: potency is read from the fitted curve at half-maximal effect; nearly all actives have a fitted effect of over 55% in size
# Outline: as §1
# [14] = qHTS of pediatric cancer cell lines to identify multiple opportunities for drug repurposing: Confirmatory screen for Rh30 cells (AID 1347126); also: potency is read from the fitted curve at half-maximal effect; nearly all actives have a fitted effect of over 55% in size
# Outline: as §1
# [15] = qHTS of pediatric cancer cell lines to identify multiple opportunities for drug repurposing: Confirmatory screen for OHS-50 cells (AID 1347128);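 also: potency is read from the fitted curve at half-maximal effect; compound exposure lasted 48 h at 37 degrees C; nearly all actives have a fitted effect of over 55% in size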
# Outline: as §1
# [16] = qHTS of pediatric cancer cell lines to identify multiple opportunities for drug repurposing: Confirmatory screen for control Hh wild type fibroblast cells (AID 1347121); also: nearly all actives have a fitted effect of over 70% in size
# Outline: as §1
smiles,measurement,setting,value
CNC[C@H](O)c1cccc(O)c1,Potency,[1],inactive
CCn1cc(C(=O)O)c(=O)c2cc(F)c(N3CCNC(C)C3)c(F)c21 (stereo not given),Potency,[2],24.1 µM (active)
same,Potency,[1],26.7 µM (active)
same,Potency,[3],24.1 µM (active) and 27.1 µM (active)
same,Potency,[4],29.9 µM (active)
Cc1cnc(NC(=O)C2=C(O)c3ccccc3S(=O)(=O)N2C)s1,Potency,[1],inactive
CC(C)NCC(O)COc1ccc(COCCOC(C)C)cc1 (stereo not given),Potency,[1],inactive
same,Potency,[4],inactive
O=C1CCC(N2C(=O)c3ccccc3C2=O)C(=O)N1 (stereo not given),Potency,[1],inactive
CCCc1nc2c(C)cc(-c3nc4ccccc4n3C)cc2n1Cc1ccc(-c2ccccc2C(=O)O)cc1,Potency,[2],24.1 µM (active)
same,Potency,[3],21.5 µM (active)
same,Potency,[5],inactive
same,Potency,[4],inactive
CC(C[N+](C)(C)C)OC(N)=O (stereo not given),Potency,[6],inactive
same,Potency,[1],inactive
same,Potency,[4],inactive
Cc1ccccc1C(OCCN(C)C)c1ccccc1 (stereo not given),Potency,[1],inactive
O=c1n(CCCN2CCN(c3cccc(Cl)c3)CC2)nc2ccccn12,Potency,[2],24.1 µM (active)
same,Potency,[1],26.7 µM (active)
same,Potency,[3],24.1 µM (active)
same,Potency,[4],26.7 µM (active)
C1COC(NC(C2CC2)C2CC2)=N1,Potency,[1],inactive
same,Potency,[4],inactive
NC(=O)c1cnccn1,Potency,[1],inactive
CC(C)c1onc(-c2c(Cl)cccc2Cl)c1COc1ccc(/C=C/c2cccc(C(=O)O)c2)c(Cl)c1,Potency,[2],8.55 µM (active)
same,Potency,[3],24.1 µM (active)
same,Potency,[5],24.1 µM (active)
same,Potency,[4],6.7 µM (active)
Oc1ccc(C2CNCCc3c2cc(O)c(O)c3Cl)cc1 (stereo not given),Potency,[1],16.8 µM (active)
Cc1ccc(N(CC2=NCCN2)c2cccc(O)c2)cc1,Potency,[1],inactive
NC[C@H](O)c1ccc(O)c(O)c1,Potency,[1],inactive
same,Potency,[4],10.2 µM (active) and 11.9 µM (active)
OC(CCN1CCCCC1)(c1ccccc1)C1CC2C=CC1C2 (stereo not given),Potency,[1],inactive
CC(C)(Sc1ccc(CCN(CCCCC2CCCCC2)C(=O)NC2CCCCC2)cc1)C(=O)O,Potency,[2],inactive
same,Potency,[1],15 µM (active)
same,Potency,[7],1.97 µM (active)
Cc1c(CN2CCN(C(=O)C(C)C)CC2)sc2c(N3CCOCC3)nc(-c3cnc(N)nc3)nc12,Potency,[8],0.737 µM (active)
same,Potency,[9],0.737 µM (active)
same,Potency,[10],0.737 µM (active)
same,Potency,[11],0.414 µM (active)
same,Potency,[12],2.08 µM (active)
same,Potency,[13],0.827 µM (active)
same,Potency,[14],0.928 µM (active)
same,Potency,[15],1.04 µM (active)
COc1ccccc1-c1cccc(-c2c(O)c3cc(C#N)c(Cl)cc3[nH]c2=O)c1,Potency,[2],inactive
same,Potency,[5],inactive
same,Potency,[4],49.4 µM (active)
Clc1cccc(Cl)c1NC1=NCCN1,Potency,[1],inactive
same,Potency,[4],inactive
CC(=O)Oc1ccccc1C(=O)O,Potency,[1],26.7 µM (active)
same,Potency,[4],21.2 µM (active)
CCOc1cc(N2CCC(O)CC2)ccc1Nc1ncc2c(n1)N(C)c1ccccc1C(=O)N2C,Potency,[8],7.37 µM (active)
same,Potency,[9],0.928 µM (active)
same,Potency,[16],inactive
same,Potency,[4],inactive
Cn1cnc([N+](=O)[O-])c1Sc1ncnc2nc[nH]c12,Potency,[9],1.34 µM (active)
same,Potency,[16],inactive
same,Potency,[12],inactive
same,Potency,[15],4.24 µM (active)
same,Potency,[6],inactive
same,Potency,[2],inactive
same,Potency,[1],inactive
same,Potency,[4],inactive
Cc1[nH]c(=O)c(C#N)cc1-c1ccc2nccn2c1,Potency,[2],inactive
same,Potency,[1],21.2 µM (active)
same,Potency,[3],inactive
same,Potency,[5],inactive
same,Potency,[4],inactive
CCOC(=O)N1CCC(=C2c3ccc(Cl)cc3CCc3cccnc32)CC1,Potency,[1],inactive
same,Potency,[4],inactive
C[C@]12CCC(=O)C=C1CC[C@@H]1[C@@H]2[C@@H](O)C[C@@]2(C)[C@H]1CC[C@]2(O)C(=O)CO,Potency,[1],inactive
same,Potency,[4],inactive
CCOC(=O)C1=C[C@]2(CC)CCCN3CCc4c(n1c1ccccc41)[C@@H]32,Potency,[6],inactive
same,Potency,[4],inactive
COc1ccc(-c2ccc3c(N4CCOC[C@H]4C)nc(N4CCOC[C@H]4C)nc3n2)cc1CO,Potency,[8],0.233 µM (active)
same,Potency,[9],0.208 µM (active)
same,Potency,[10],0.329 µM (active)
same,Potency,[11],0.233 µM (active)
same,Potency,[14],0.185 µM (active)
same,Potency,[15],2.08 µM (active)
same,Potency,[4],6.81 µM (active)
CCCc1nn(C)c2c(=O)[nH]c(-c3cc(S(=O)(=O)N4CCN(C)CC4)ccc3OCC)nc12,Potency,[1],inactive
same,Potency,[4],inactive
CCC(C)N(C)C(=O)c1cc2ccccc2c(-c2ccccc2Cl)n1 (stereo not given),Potency,[1],inactive
same,Potency,[4],inactive
CC(C)C[C@H](NC(=O)[C@@H](O)[C@H](N)Cc1ccccc1)C(=O)O,Potency,[1],inactive
same,Potency,[4],inactive
Cc1cc([C@@H](C)Nc2ccccc2C(=O)O)c2nc(N3CCOCC3)cc(=O)n2c1,Potency,[4],inactive
N[C@@H]1CONC1=O,Potency,[1],inactive
same,Potency,[4],inactive
Cc1[nH]c(=O)c(C#N)cc1-c1ccncc1,Potency,[3],inactive
same,Potency,[5],inactive
same,Potency,[4],inactive
NNCCc1ccccc1,Potency,[1],inactive
same,Potency,[4],inactive
